# Measured values as given in PubChem BioAssay.
# Results filed as inconclusive are left out. The source made the active and inactive calls.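 Rule for the calls, unless noted: active = percent response above a set limit, the screen-wide mean plus 3 SD (cut at about 130% in these data); inactive = the rest.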
# Tests used:
# [1] = yeast TOR pathway RPL19A-GFP modulators, primary screen, cell-based, S. cerevisiae, multiplex flow cytometry (AID 1862; in the data active = percent of DMSO control GFP below about 86%;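 note: lower values mimic rapamycin by blocking the RPL19A rise seen in DMSO cells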); details: S. cerevisiae RPL19A-GFP strain, flow cytometry fluorescence, 3 h; at 10 µM; stronger effect = lower value
# [2] = modulators of MEP2-GFP levels in yeast, primary screen, S. cerevisiae, multiplex flow cytometry (AID 1867;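 active = GFP response, as percent of the DMSO control, above the screen-wide mean plus 3 SD, about 139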;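 note: median GFP channel fluorescence of barcode-gated MEP2-GFP cells measured by flow cytometry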); details: S. cerevisiae MEP2-GFP strain, 3 h, at 10 µM, stronger effect = higher value, 100% means same as DMSO wells
# [3] = modulators of CIT2-GFP expression in yeast, primary screen, S. cerevisiae, GFP fusion, multiplex flow cytometry (AID 1870); details: 3 h, at 10 µM, stronger effect = higher value;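 note: barcoded CIT2-GFP strain pooled with four other GFP strains with rapamycin as positive control; median GFP fluorescence per well over plate mean of DMSO wells so 100% = DMSO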
# [4] = modulators of LAP4-GFP expression in yeast, primary screen, S. cerevisiae, multiplex flow cytometry (AID 1873;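 active = GFP signal, as percent of the solvent control, above the screen mean plus 3 SD, about 149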); details: 3 h, at 10 µM, stronger effect = higher value
# [5] = modulators of AGP1-GFP expression in yeast TOR pathway, primary screen, cell-based, multiplex flow cytometry, S. cerevisiae (AID 1887;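 active = GFP signal above the screen-wide mean plus 3 SD, that is over about 124.5% of the solvent control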;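 note: AGP1-GFP fusion strain of S. cerevisiae within a five-strain barcoded multiplex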); details: 3 h, at 10 µM, stronger effect = higher value
# [6] = inhibitors of CD8+ T cell-vesicle binding, pilot screen, LFA-1/ICAM-1 modulator project, MLPCN validation set, flow cytometry (AID 2523;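 active = response below a set limit, under 55% cells CD8-positive and vesicle-bound, and CD8 cells' 90th-percentile brightness under 279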;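 for vesicle binding response: mean PE anti-B7-1 fluorescence of CD8+ cells relative to row control; 100% = QL9-loaded vesicles with DMSO vehicle in the same plate row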); details: 2C mouse CD8+ T cells, at 7 µM, stronger effect = lower value; double positive events: measured here: CD8+/vesicle+ event percentage
# [7] = molecular target: Integrin beta-1 (Homo sapiens) + Integrin alpha-4 (Homo sapiens) (UniProt P13612+P05556); experiment: inhibition of HUTS-21 binding to VLA-4, pilot screen, VLA-4 allosteric modulator project, U937 cells, HUTS-21 mAb, flow cytometry, validation set (AID 2674;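 active = inhibition above 50%, about 3 SD of the validation set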;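 note: antibody binding induced by the VLA-4 ligand LDV present at three times its Kd; 0% = LDV ligand with antibody and no compound and 100% = antibody without LDV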); details: HUTS-21 LIBS mAb binding, at 6.7 µM, stronger effect = higher value, binding induced by LDV ligand
# [8] = superoxide lowering in aged yeast cells, pilot screen, validation compound set (AID 2706;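 active = superoxide response below 65% of plate, a cut near 3 SD across the whole screen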;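 note: yeast exposed to compound for one week at 30 degrees C before staining; 100% = mean of all compound wells on the same plate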); details: S. cerevisiae aging, superoxide DHE fluorescence; at 10 µM; stronger effect = lower value
# [9] = molecular target: Beta-adrenergic receptor kinase 1 (Homo sapiens) (UniProt P25098); experiment: GRK2 binders displacing RNA aptamer, biochemical, validation, human GRK2, bead flow cytometry (AID 488806;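 active = aptamer binding inhibition above 30%, about 3 SD of noise from non-fluorescent compounds; inactive = inhibition at or below 30%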); details: bead-bound GRK2, FAM-aptamer displacement, at 10 µM, stronger effect = higher value
# [10] = molecular target: Beta-2 adrenergic receptor (Homo sapiens) (UniProt P07550); experiment: beta2AR agonists driving receptor internalization, pilot screen, cell-based, FAP fluorogen, flow cytometry, validation set (AID 504459;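 active = percent response above 42, roughly 3 SD of non-fluorescent test compounds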;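 note: agonist-driven loss of surface beta2AR via internalization measured by FAP dye flow cytometry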); details: Am2.2-beta2AR cells, FAP surface receptor flow cytometry; at 10 µM; stronger effect = higher value
# [11] = molecular target: AP-2 complex subunit beta (Homo sapiens) (UniProt P63010); experiment: inhibitors of arrestin peptide binding to AP2, pilot screen, biochemical, validation set, GST-AP2 beads, flow cytometry (AID 504541;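 active = inhibition above 54%, about 3 SD of non-fluorescent compounds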;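 note: AP2 carries R879A mutation and is captured from E. coli lysate; bead-bound FITC arrestin peptide fluorescence measuring arrestin peptide binding to AP2; 0% = DMSO wells and 100% = excess unlabeled arrestin peptide control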); details: FITC arrestin peptide, at 10 µM, stronger effect = higher value, AP2 beta2 appendage fragment, R879A mutant
# [12] = yeast V-ATPase proton transport modulators, S. cerevisiae, pHLuorin, HTS validation (AID 504600; in the data active = response above about 15%;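 note: plate controls were DMSO for no effect and reference compound for full effect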); details: S. cerevisiae pHLuorin cytosolic pH, at 10 µM, stronger effect = higher value
# [13] = tested on: anti-desmoglein-3 scFv antibody binding to human DSG3; experiment: inhibitors of anti-DSG3 scFv binding to DSG3, pilot screen, biochemical, validation compound set, bead-based, flow cytometry (AID 588368;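 active = binding below the plate cutoff, the plate median minus 3 SD, with a reading above zero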;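 note: signal is the median channel fluorescence of bead-bound GFP antibody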); details: Protein G beads, DSG3-Fc, scFv-GFP binding, at 10 µM, stronger effect = lower value
# [14] = inhibitors of fungal efflux pumps CDR1, CDR2, MDR1, pilot screen, validation compound set, multiplex, phenotypic (AID 588506;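 active = efflux inhibition above 0.42, the validation set average plus 4 SD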;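 note: Nile Red retained in cells so higher fluorescence means more efflux inhibition; 0 = negative control wells and 1 = enniatin B 25 µM full block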); details: S. cerevisiae pump-expressing triplex, Nile Red efflux flow cytometry; at 10 µM; stronger effect = higher value; the pumps come from Candida albicans
# [15] = molecular target: ATP-binding cassette sub-family B member 6 (Homo sapiens) (UniProt Q9NP58); experiment: ABCB6 transporter inhibitors, pilot screen, K562-ABCB6 cells, flow cytometry, validation set (AID 588550;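 active = inhibition above the screen-wide mean plus 3 SD, about 51%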;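 note: 0% = DMSO wells and 100% = benzethonium chloride 70 µM positive control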); details: K562-ABCB6 porphyrin accumulation, 1 h, at 10 µM, stronger effect = higher value
# [16] = promoters of myeloid differentiation in arrested cells, primary screen, cell-based, GFP/MAC1 double positive, flow cytometry, validation set (AID 588685;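 active = differentiation response of at least 50%, scaled between solvent and reference control, from cells with both markers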;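 note: compound exposure lasts four days before antibody staining and flow analysis; 0% = DMSO wells and 100% = 5 µM fulvestrant positive control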); details: ER-HoxA9 marrow cells, stronger effect = higher value, normalized: vehicle 0, fulvestrant 100
# Sequence of Integrin beta-1 (Homo sapiens) + Integrin alpha-4 (Homo sapiens) (P05556 whole entry, looked up): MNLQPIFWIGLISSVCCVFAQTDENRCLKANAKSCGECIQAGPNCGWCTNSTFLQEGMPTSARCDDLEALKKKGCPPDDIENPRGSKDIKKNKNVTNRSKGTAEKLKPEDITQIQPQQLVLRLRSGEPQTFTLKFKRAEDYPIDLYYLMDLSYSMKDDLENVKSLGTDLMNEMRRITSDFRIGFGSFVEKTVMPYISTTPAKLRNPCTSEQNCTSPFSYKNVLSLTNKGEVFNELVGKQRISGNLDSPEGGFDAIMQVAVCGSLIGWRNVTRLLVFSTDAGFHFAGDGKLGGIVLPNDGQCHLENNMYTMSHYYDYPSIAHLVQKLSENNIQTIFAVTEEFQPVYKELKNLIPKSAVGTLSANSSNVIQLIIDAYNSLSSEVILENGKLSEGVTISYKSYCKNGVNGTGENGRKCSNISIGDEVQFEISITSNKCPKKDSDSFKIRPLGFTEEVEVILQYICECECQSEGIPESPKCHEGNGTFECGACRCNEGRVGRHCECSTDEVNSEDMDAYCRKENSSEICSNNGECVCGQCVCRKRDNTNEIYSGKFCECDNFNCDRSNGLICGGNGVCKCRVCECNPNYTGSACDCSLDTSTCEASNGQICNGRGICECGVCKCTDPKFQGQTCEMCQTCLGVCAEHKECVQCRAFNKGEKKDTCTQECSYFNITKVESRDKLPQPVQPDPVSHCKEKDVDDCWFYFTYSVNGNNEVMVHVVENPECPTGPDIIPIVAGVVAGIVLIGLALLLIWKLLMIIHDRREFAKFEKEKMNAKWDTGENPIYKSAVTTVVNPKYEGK
# Sequence of Integrin beta-1 (Homo sapiens) + Integrin alpha-4 (Homo sapiens) (P13612 whole entry, looked up): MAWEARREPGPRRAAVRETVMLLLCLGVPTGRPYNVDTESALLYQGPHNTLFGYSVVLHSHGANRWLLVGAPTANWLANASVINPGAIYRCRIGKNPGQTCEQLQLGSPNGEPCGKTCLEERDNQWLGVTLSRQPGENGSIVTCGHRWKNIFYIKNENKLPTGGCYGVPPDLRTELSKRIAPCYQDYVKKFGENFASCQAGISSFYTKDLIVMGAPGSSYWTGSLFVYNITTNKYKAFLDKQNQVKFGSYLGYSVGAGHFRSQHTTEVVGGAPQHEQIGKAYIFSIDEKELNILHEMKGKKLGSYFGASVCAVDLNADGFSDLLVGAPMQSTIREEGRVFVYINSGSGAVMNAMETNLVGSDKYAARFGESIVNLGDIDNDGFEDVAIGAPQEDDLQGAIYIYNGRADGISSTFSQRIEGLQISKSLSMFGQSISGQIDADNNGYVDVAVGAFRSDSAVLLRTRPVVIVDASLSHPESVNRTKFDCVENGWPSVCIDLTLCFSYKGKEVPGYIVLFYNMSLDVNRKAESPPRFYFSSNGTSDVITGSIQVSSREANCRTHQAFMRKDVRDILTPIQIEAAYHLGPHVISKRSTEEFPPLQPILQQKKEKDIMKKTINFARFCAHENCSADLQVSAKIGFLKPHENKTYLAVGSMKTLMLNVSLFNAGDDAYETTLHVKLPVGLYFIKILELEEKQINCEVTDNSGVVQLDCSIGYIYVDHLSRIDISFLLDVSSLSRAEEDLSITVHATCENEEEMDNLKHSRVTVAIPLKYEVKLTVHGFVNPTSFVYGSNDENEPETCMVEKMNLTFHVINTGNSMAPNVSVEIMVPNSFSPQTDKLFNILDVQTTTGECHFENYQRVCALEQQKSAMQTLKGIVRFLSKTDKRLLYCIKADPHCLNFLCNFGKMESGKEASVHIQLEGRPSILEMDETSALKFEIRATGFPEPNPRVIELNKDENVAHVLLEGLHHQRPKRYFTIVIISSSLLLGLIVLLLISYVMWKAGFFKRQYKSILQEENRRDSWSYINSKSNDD
# Sequence of AP-2 complex subunit beta (Homo sapiens) (P63010 whole entry, looked up, the tested form may be a part, one chain of several): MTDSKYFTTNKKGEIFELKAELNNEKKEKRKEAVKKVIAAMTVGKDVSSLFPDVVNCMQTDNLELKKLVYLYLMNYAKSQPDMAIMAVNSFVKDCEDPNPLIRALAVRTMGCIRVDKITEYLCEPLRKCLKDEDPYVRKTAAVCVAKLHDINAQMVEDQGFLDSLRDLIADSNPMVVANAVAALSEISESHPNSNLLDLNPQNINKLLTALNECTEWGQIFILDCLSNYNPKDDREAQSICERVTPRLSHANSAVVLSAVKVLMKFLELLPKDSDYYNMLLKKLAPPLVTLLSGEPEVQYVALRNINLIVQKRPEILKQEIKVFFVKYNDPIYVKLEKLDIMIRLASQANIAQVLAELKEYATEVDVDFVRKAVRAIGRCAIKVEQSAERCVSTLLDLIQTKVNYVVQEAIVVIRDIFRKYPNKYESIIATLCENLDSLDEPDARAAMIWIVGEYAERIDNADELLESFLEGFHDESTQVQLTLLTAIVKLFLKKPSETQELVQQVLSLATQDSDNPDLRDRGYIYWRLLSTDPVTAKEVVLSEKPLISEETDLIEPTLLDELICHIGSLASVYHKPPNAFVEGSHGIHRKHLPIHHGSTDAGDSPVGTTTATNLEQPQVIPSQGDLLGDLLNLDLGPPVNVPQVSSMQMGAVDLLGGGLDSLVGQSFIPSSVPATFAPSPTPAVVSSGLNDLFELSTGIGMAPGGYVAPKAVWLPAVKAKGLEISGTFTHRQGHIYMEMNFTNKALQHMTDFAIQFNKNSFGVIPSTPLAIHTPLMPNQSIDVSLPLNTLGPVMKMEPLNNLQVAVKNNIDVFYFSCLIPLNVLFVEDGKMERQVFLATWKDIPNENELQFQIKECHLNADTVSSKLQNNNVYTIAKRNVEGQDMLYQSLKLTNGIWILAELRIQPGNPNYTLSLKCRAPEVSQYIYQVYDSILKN
# Sequence of Beta-2 adrenergic receptor (Homo sapiens) (P07550 whole entry, looked up): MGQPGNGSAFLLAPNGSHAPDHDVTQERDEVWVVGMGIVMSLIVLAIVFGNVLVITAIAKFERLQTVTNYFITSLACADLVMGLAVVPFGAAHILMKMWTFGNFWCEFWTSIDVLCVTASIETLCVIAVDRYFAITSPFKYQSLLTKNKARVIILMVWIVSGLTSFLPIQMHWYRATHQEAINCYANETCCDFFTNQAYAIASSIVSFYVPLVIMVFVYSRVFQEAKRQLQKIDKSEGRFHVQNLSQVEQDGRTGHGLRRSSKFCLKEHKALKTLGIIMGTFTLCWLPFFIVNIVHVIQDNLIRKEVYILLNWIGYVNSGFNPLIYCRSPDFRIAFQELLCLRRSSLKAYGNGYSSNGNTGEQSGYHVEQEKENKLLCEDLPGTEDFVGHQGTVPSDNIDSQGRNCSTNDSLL
# Sequence of Beta-adrenergic receptor kinase 1 (Homo sapiens) (P25098 whole entry, looked up): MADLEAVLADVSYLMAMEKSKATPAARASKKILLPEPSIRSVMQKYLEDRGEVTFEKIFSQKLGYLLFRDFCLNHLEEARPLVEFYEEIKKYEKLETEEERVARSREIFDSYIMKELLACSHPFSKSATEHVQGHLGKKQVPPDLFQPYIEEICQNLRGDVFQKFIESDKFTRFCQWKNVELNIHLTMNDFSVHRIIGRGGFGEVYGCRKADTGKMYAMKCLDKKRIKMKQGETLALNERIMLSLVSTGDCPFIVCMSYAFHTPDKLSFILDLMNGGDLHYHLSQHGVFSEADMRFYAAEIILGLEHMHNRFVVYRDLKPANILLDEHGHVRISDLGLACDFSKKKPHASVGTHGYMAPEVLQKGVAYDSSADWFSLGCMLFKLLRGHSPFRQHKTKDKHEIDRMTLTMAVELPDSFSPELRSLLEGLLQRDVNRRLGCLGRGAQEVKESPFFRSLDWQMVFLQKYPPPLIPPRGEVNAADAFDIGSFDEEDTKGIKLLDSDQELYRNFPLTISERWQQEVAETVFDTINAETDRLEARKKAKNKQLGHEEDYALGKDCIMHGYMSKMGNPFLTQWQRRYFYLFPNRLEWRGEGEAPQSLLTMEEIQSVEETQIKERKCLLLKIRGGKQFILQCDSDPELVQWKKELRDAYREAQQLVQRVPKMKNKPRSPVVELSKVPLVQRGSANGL
# Sequence of ATP-binding cassette sub-family B member 6 (Homo sapiens) (Q9NP58 whole entry, looked up): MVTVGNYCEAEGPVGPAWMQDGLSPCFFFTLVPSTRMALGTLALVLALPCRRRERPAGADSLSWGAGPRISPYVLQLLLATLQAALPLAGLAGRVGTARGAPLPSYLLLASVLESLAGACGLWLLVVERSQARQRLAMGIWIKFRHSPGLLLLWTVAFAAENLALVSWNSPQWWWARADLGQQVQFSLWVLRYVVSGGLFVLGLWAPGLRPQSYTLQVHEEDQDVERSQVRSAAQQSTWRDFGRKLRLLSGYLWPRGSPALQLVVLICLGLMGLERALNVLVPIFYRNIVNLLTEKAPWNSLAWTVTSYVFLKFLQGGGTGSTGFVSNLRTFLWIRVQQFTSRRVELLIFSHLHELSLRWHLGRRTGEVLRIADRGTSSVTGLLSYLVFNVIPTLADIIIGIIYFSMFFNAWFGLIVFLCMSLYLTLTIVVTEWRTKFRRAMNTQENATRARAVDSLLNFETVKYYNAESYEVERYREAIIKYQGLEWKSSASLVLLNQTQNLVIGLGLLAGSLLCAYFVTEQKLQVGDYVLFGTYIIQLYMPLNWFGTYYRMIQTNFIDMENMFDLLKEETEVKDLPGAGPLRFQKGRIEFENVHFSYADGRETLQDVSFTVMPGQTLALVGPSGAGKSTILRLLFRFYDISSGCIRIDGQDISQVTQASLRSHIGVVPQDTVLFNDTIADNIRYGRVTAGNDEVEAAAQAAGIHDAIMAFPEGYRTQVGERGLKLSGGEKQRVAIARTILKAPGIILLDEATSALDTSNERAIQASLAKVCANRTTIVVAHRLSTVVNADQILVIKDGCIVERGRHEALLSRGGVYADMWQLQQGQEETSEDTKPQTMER
Structure (SMILES),percent of DMSO control GFP [1],GFP response vs DMSO [2],percent response of DMSO control [3],GFP response vs DMSO [4],"GFP response, % of DMSO [5]",double positive events [6] [%],vesicle binding response [6],inhibition [7],superoxide response (% of plate) [8],aptamer binding inhibition [9],response [10],inhibition [11],response [12],binding (% of control) [13],efflux inhibition (fraction of control) [14],inhibition [15],differentiation response [16]
Cc1cc(OC(=O)CNC(=O)OC(C)(C)C)c2c(C)cc(=O)oc2c1,101% (inactive),105% (inactive),97.7% (inactive),108% (inactive),111% (inactive),62.2,460% (inactive),10.8% (inactive),107% (inactive),3% (inactive),-17.2% (inactive),6.94% (inactive),-0.27% (inactive),93.1% (inactive),0 (inactive),2% (inactive),3.88% (inactive)
NC(CO)C(=O)NNCc1ccc(O)c(O)c1O (centres undefined),98.4% (inactive),98.7% (inactive),98.6% (inactive),91.5% (inactive),96.5% (inactive),65.1,130% (inactive),13.7% (inactive),92.9% (inactive),8% (inactive),8.54% (inactive),62.4% (active),-0.21% (inactive),60.7% (active),0.66 (active),5% (inactive),-8.96% (inactive)
Cc1ccc(S(=O)(=O)n2ccnc2)cc1C,98.4% (inactive),112% (inactive),99.6% (inactive),108% (inactive),121% (inactive),60.3,160% (inactive),6.55% (inactive),95.2% (inactive),1% (inactive),-20.5% (inactive),-13.3% (inactive),1.99% (inactive),102% (inactive),-0.09 (inactive),3% (inactive),-2.03% (inactive)
CCc1cc2c(=O)c(-c3nc(C)cs3)coc2cc1OC(C)C(=O)NCCO (centres undefined),90.2% (inactive),129% (inactive),107% (inactive),86.4% (inactive),92.4% (inactive),62.3,143% (inactive),9.37% (inactive),95.6% (inactive),3% (inactive),8.19% (inactive),-0.76% (inactive),-0.12% (inactive),101% (inactive),-0.2 (inactive),10% (inactive),-4.09% (inactive)
CC1(C)[C@@H](O)CC[C@]2(C)[C@H]3C(=O)C=C4[C@@H]5C[C@@](C)(C(=O)O)CC[C@]5(C)CC[C@@]4(C)[C@]3(C)CC[C@@H]12,98.8% (inactive),100% (inactive),89.6% (inactive),112% (inactive),91% (inactive),64.3,698% (inactive),13% (inactive),82.7% (inactive),7% (inactive),7.4% (inactive),-5.72% (inactive),0.36% (inactive),97.6% (inactive),0.11 (inactive),15% (inactive),16.9% (inactive)
CCn1nc(C(=O)O)c(=O)c2cc3c(cc21)OCO3,103% (inactive),104% (inactive),104% (inactive),90.7% (inactive),98.3% (inactive),55.1,726% (inactive),14.1% (inactive),92.7% (inactive),2% (inactive),-7.41% (inactive),-8.41% (inactive),61.9% (active),98.4% (inactive),-0.1 (inactive),-8% (inactive),13.9% (inactive)
Cc1ccccc1N1C(N)=NC(N)=NC1(C)C,102% (inactive),103% (inactive),108% (inactive),94.8% (inactive),104% (inactive),63,135% (inactive),-9.13% (inactive),96.3% (inactive),0% (inactive),7.98% (inactive),-7.13% (inactive),1.38% (inactive),104% (inactive),-0.28 (inactive),20% (inactive),-19.2% (inactive)
COC(=O)c1ccccc1NC(=O)NCc1ccccc1,96.3% (inactive),131% (inactive),104% (inactive),85.8% (inactive),87.3% (inactive),63,165% (inactive),-0.33% (inactive),99% (inactive),6% (inactive),-13.3% (inactive),0.05% (inactive),1.35% (inactive),104% (inactive),-0.28 (inactive),15% (inactive),0% (inactive)
Cc1ncoc1C(=O)N1CCCC(C(=O)c2ccc(-c3ccccc3)c(F)c2)C1 (centres undefined),102% (inactive),121% (inactive),112% (inactive),76.5% (inactive),94% (inactive),49.9,220% (inactive),-3.24% (inactive),110% (inactive),8% (inactive),-19.4% (inactive),4.25% (inactive),-6.69% (inactive),101% (inactive),0.01 (inactive),12% (inactive),0.82% (inactive)
O=C(CCCN1C(=O)/C(=C\c2cccs2)SC1=S)Nc1ccccn1,103% (inactive),99.7% (inactive),92.4% (inactive),99.1% (inactive),96.8% (inactive),61.7,154% (inactive),-2.43% (inactive),115% (inactive),2% (inactive),-9.49% (inactive),-9.99% (inactive),-5.78% (inactive),94% (inactive),0.35 (inactive),-5% (inactive),-7.5% (inactive)
O=C1CCCC(=O)C1=Cc1c[nH]c2ccccc12,97.9% (inactive),102% (inactive),95.1% (inactive),112% (inactive),106% (inactive),62,226% (inactive),9.95% (inactive),108% (inactive),3% (inactive),28.4% (inactive),7.17% (inactive),5.91% (inactive),98.5% (inactive),0 (inactive),-6% (inactive),5.85% (inactive)
COCCOC(=O)C1=C(N)OC2=C(C(=O)CCC2)C1c1cccnc1 (centres undefined),105% (inactive),105% (inactive),100% (inactive),89.4% (inactive),101% (inactive),59.9,89.9% (inactive),-5.64% (inactive),99.2% (inactive),2% (inactive),-2.38% (inactive),4.01% (inactive),0.7% (inactive),99.3% (inactive),-0.1 (inactive),-4% (inactive),7.09% (inactive)
CCOCC(=O)Nc1nc2ccccc2s1,92.4% (inactive),125% (inactive),101% (inactive),80.9% (inactive),94.2% (inactive),65.7,149% (inactive),2.58% (inactive),95.4% (inactive),6% (inactive),-8.15% (inactive),-1.47% (inactive),3.42% (inactive),105% (inactive),0.23 (inactive),12% (inactive),-0.82% (inactive)
C#C[C@]1(O)CC[C@H]2[C@@H]3CCc4cc(OC)ccc4[C@H]3CC[C@@]21C,103% (inactive),104% (inactive),102% (inactive),126% (inactive),115% (inactive),63.7,229% (inactive),3.14% (inactive),115% (inactive),-1% (inactive),-13.2% (inactive),31.4% (inactive),0.87% (inactive),108% (inactive),-0.04 (inactive),5% (inactive),-2.03% (inactive)
Cc1cccc(C(=O)c2cccc(C)c2)c1,105% (inactive),103% (inactive),109% (inactive),105% (inactive),105% (inactive),56,45.4% (inactive),12% (inactive),104% (inactive),0% (inactive),-8.97% (inactive),-6.55% (inactive),1.1% (inactive),98.7% (inactive),-0.17 (inactive),1% (inactive),-7.57% (inactive)
COc1ccc(NS(=O)(=O)c2ccc(N)cc2)nn1,97.3% (inactive),104% (inactive),92.9% (inactive),120% (inactive),102% (inactive),56.9,162% (inactive),5.03% (inactive),91.9% (inactive),6% (inactive),-5.23% (inactive),4.72% (inactive),3.89% (inactive),102% (inactive),-0.17 (inactive),2% (inactive),-12% (inactive)
COc1ccccc1/C=C/C(=O)c1c2c(c(C)[nH]c1=O)CCCC2,97.8% (inactive),96.6% (inactive),96.4% (inactive),104% (inactive),114% (inactive),65.9,192% (inactive),17.6% (inactive),107% (inactive),8% (inactive),-4.6% (inactive),1.34% (inactive),17.4% (active),106% (inactive),-0.13 (inactive),4% (inactive),15.7% (inactive)
